Experimental data reported in PubChem BioAssay AID938 (National Center for Advancing Translational Sciences (NCATS), 2007).
“And” between values parts separate entries of the source, which are not always exact repeats. Equal entries are not always repeated. In all, about 73,000 compounds went through this assay and about 1,800 (2.5%) were called active. Where a call stands in place of a potency, no number is given. Roughly 13% stayed inconclusive and do not appear here. Many of the other results were omitted from the sample, so actives are more common in it than they were. A number with no mark means an inactive call. The call rests on the fitted dose curve; in most records, active means well fitted activation curve with a large enough effect; inconclusive means small, poorly fitted or top-dose-only effect; inactive means no such curve, though single readings can be large or run the other way.

test: qHTS Assay for Agonists of the Thyroid Stimulating Hormone Receptor: Activators of Intracellular cAMP Concentrations in Parental HEK 293; settings: parental HEK293 CNG cAMP sensor, membrane potential fluorescence; series mostly up to 57.1 µM; further: nearly all actives have a fitted effect of over 55% in size
In short: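 Parental HEK 293 cells stably expressing a modified CNG channel (no TSHR) report cAMP rise as membrane depolarization. Membrane potential dye with 100 uM RO 20-1724 was loaded for 60 min at room temperature, then compound added for 30 min; fluorescence read at 590 nm.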
Potency means the concentration at half of the fitted maximal effect.

SMILES | Potency | activation
Nc1nonc1C(=O)NCCc1ccccc1 | inactive | 
CCc1ccc(-c2nnn(Cc3nc4ccccc4s3)n2)cc1 | 15.8 µM (active) | 
O=C(c1csnn1)N1CCC[C@@]2(CCN(c3cccc(-c4ccccc4)c3)C2)C1 | inactive | 
CC(C)(C)NC(=O)c1cc(NC(=O)c2ccco2)cc(NC(=O)c2ccco2)c1 | inactive | 
c1ccc(-c2oc3ncnc(N4CCOCC4)c3c2-c2ccccc2)cc1 | 15.8 µM (active) | 
COc1ccc(C(=O)CSc2nnc(COc3ccccc3)n2Cc2ccco2)cc1 | 15.8 µM (active) | 
CC(C)[C@H](CO)Nc1nc(Nc2cc(N)cc(Cl)c2)c2ncn(C(C)C)c2n1 | inactive | 
COc1ccccc1CNCc1cccs1 | inactive | 
Cc1ccc2nc(S(=O)(=O)O)[nH]c2c1 | inactive | 
COc1ccc(N2CCN(C3CC(=O)N(c4ccc5c(c4)OCCO5)C3=O)CC2)cc1 (centres undefined) | inactive | 
CCC(C(=O)NC1CCCC1)N(C(=O)c1snc(C(N)=O)c1N)c1ccc2c(c1)OCCO2 (centres undefined) | 25.1 µM (active) | 
COc1c(C)cccc1C(=O)Nc1cc(Cl)ccc1N1CCOCC1 | 25.1 µM (active) | 
COc1ccccc1C(=O)C(O)c1ccccc1OC (centres undefined) | inactive | 
COc1cc2c(cc1OC)C(c1ccc(C)o1)CC(=O)N2 (centres undefined) | inactive | 
COC(=O)[C@@]1(Cc2ccccc2)[C@H]2c3cc(C(=O)N4CCCC4)n(Cc4ccc(C)o4)c3C[C@H]2CN1C(=O)c1ccccc1 | 1.58 µM (active) | 
CC(C)CO | inactive | 
COC(=O)c1ccc(C2C3=C(Nc4nnnn42)c2ccccc2OC3)cc1 (centres undefined) | 12.6 µM (active) | 
CC1CCCN(Cc2nc3c(c(=O)n(C)c(=O)n3C)n2CC(=O)c2ccccc2)C1 (centres undefined) | inactive | 
Cc1nc2cnc(N3CCN(C)CC3)nc2n(C[C@H]2CCCO2)c1=O | inactive | 
CCOc1cccc(-c2nnc3sc(COc4ccc(OC)cc4)nn23)c1 | 31.6 µM (active) | 
Clc1ccccc1-c1cc(NCCN2CCOCC2)ncn1 | inactive | 
Cc1cccc(OCc2nnc(SCn3nnc4ccccc4c3=O)o2)c1 | 25.1 µM (active) | 
COc1cc(Cl)c(S(=O)(=O)n2cnc(C)c2)cc1Cl |  | 12.1% [at 11.4 µM]

SMILES | Potency | activation
Cc1cc(C)n(C(=O)c2ccc(C)c(S(=O)(=O)N3CCOCC3)c2)n1 | inactive | 
CC1CN(C2CCCCC2)c2nc3c(c(=O)n(C)c(=O)n3C)n2C1 (centres undefined) | inactive | 
O=C(CSC1=Nc2ccccc2C2=NC(c3ccccc3)C(=O)N12)NCC1CCCO1 (centres undefined) | inactive | 
CC(C)C(c1nnnn1Cc1ccccc1)N1CCC(C(N)=O)CC1 (centres undefined) | inactive | 
COc1ccc(-c2c3c(=O)n(C)c(=O)n(C)c3cn2NC(C)=O)cc1 | inactive | 
O=C(Nc1ccccc1N1CCN(C(=O)c2ccccc2)CC1)c1ccc2c(c1)OCO2 | inactive | 
CCOc1ccccc1C(=O)NCc1ccco1 | inactive | 
COC(=O)[C@@H](NC(=O)NCc1cccc(OC)c1)C(C)C | inactive | 
Cc1noc(C)c1-c1nc(Nc2ccccc2)c2ccccc2n1 | inactive | 
O=C1C[C@@H](O)[C@@H](O)[C@H]2[C@@H]3C(=O)N(Cc4ccc5c(c4)OCO5)C(=O)[C@@H]3CC[C@H]12 |  | 0.478% [at 11.4 µM] and -2.17% [at 11.4 µM]
CCn1c(CNc2ccc(OC)cc2)nnc1SCC(=O)c1ccc(OC)cc1 | inactive | 
COC(=O)[C@@H]1CC[C@H](C)[C@@H](c2ccc(C)cc2)N1C(=O)c1ccc(/C=N\O[C@@H](C)c2cn([C@H](CO)Cc3ccccc3)nn2)cc1 |  | 9.66% [at 11.4 µM] and 5.24% [at 11.4 µM]
CCC1Oc2ccc(Cl)cc2N(CC(=O)O)C1=O (centres undefined) | inactive | 
CC(=O)OCC1OC(C#Cc2ccccc2Cl)C=CC1OC(C)=O (centres undefined) |  | -0.512% [at 11.4 µM]
COC(=O)[C@H](C)[C@H]1C[C@]1(C)[C@H](NC(=O)OCc1ccccc1)c1ccccc1 | 2 µM (active) | 
COc1ccccc1CNc1ncncc1-c1cccnc1 | inactive | 
COC(=O)C1C(=O)c2c([nH]c(C(=O)OCCSC)c2C)CC1C (centres undefined) | inactive | 
O=C(O)CCCCC(=O)O | inactive | 
O=C(c1cc(C(F)(F)F)cc(C(F)(F)F)c1)N1CCC2(CCCN(Cc3ccncc3)C2)CC1 | inactive | 
Oc1c(Cl)cc(Cl)c(Cl)c1Cc1c(O)c(Cl)cc(Cl)c1Cl | 10 µM (active) | 
COCCn1c(C)cc(C(=O)CSc2ncnc3sc4c(c23)CCC4)c1C | inactive | 
COc1ccccc1-c1cc(NCc2cccs2)ncn1 | 31.6 µM (active) | 
CCOC(=O)c1ccc(N2C(=O)CC(N3CCC(C(=O)OCC)CC3)C2=O)cc1 (centres undefined) | inactive | 

SMILES | Potency | activation
Cc1ccc2c(c1)c1ncnc(N3CCc4ccccc4C3)c1n2C | 25.1 µM (active) | 
CC(C)n1c(SCC(=O)Nc2ccccc2N2CCCCC2)nc2c1c(=O)n(C)c(=O)n2C | 20 µM (active) | 
COc1ccccc1Oc1ccc(S(=O)(=O)Nc2cccnc2)cc1 | inactive | 
c1ccc(Oc2ccccc2)cc1 | inactive | 
CC(C)CNC(=O)C1CCCN(S(=O)(=O)c2ccc(-n3cnnn3)cc2)C1 (centres undefined) | inactive | 
O=C(O)COc1c(Cl)cc(Cl)c2cccnc12 |  | 14.2% [at 11.4 µM]
Cc1cc(C)nc(N2CCN(c3ncnc4c3oc3ccccc34)CC2)n1 | inactive | 
COc1ccc(C2=NOC(C(=O)NCc3ccco3)C2)cc1OC (centres undefined) |  | 8.46% [at 2.29 µM]
C=CCc1cccc2cc(C(=O)OCC)c(=O)oc12 | inactive | 
Cc1nc2cnc(Nc3ccccc3)nc2n(Cc2ccc(F)cc2)c1=O | inactive | 
O=C(CSc1nnc(-c2cccs2)n1Cc1ccco1)c1ccc2c(c1)OCO2 | 31.6 µM (active) | 
CC(=O)Nc1nonc1-c1nc2ccccc2n1Cc1ccccn1 | inactive | 
Cc1ccccc1NC(=O)c1cc(S(=O)(=O)N2CCOCC2)cs1 | inactive | 
CCN1CCCC1CNc1ncnc2c1[nH]c1ccc(F)cc12 (centres undefined) | inactive | 
C[C@@H](c1ccccc1)N1C(=O)[C@H]2[C@H]3[C@H](O)[C@H](O)C/C(=N/OC[C@@H](O)COCc4ccco4)[C@@H]3CC[C@@H]2C1=O |  | 5.7% [at 11.4 µM]
COCCOC(=O)C1=C(C)NC(=O)CC1c1cc2c(cc1Br)OCO2 (centres undefined) | inactive | 
COc1cc(-c2nn3c(-c4cccc(C)c4)nnc3s2)cc(OC)c1OC | inactive | 
CCOC(=O)c1nnn(-c2nc(OC)nc(N(C)C)n2)c1-c1ccccc1 | inactive | 
COC(=O)C1(C)C=CCN1C(=O)c1ccccc1 (centres undefined) | inactive | 
O=C(c1cnccn1)N1CCC2(CCN(Cc3cc(C(F)(F)F)cc(C(F)(F)F)c3)CC2)CC1 | inactive | 
CC(=O)N1CCC2(CCCN(c3ncccn3)C2)CC1 | inactive | 
Fc1ccc(-c2nnc(CSc3nnc(-c4ccc5c(c4)OCO5)o3)o2)cc1 | 25.1 µM (active) | 
Cc1nnc(N(Cc2ccco2)C(=O)c2ccno2)s1 | inactive | 

SMILES | Potency | activation
CCOC(=O)c1ccc(NC(=O)CS(=O)(=O)c2cn(CC)c3ccccc23)cc1 | inactive | 
COc1cc(Cl)c(C)cc1NC(=O)CSc1nnc(-c2cccnc2)n1Cc1ccco1 | inactive | 
COc1ccc(CC(=O)Nc2c3c(nn2-c2cccc(Cl)c2)CS(=O)C3)cc1 (centres undefined) | inactive | 
O=C(OCC(COC(=O)c1ccccc1)(COC(=O)c1ccccc1)COC(=O)c1ccccc1)c1ccccc1 | inactive | 
N[C@@H](C(=O)O)c1ccc(P(=O)(O)O)cc1 | inactive | 
CCOc1ccc2nc(NCCNS(=O)(=O)c3ccccc3)c(C#N)cc2c1 | inactive | 
CCOC(=O)N1CCC(O)(c2cc(C)c(C)cc2C)CC1 | inactive | 
Cc1nc2nc[nH]n2c(=O)c1NC(=O)c1cccc(OCC(C)C)c1 | inactive | 
O=C(c1ccc([N+](=O)[O-])cc1)[C@@H](Br)[C@@H](Br)c1ccnc2ccccc12 |  | 8.13% [at 11.4 µM]
N/C(=N\c1nc2ccccc2o1)NC(=O)C(Cc1ccccc1)N1C(=O)c2ccccc2C1=O (centres undefined) | inactive | 
CC1CCN(C(=O)Cn2cc(C(=O)c3ccco3)c3ccccc32)CC1 | 20 µM (active) | 
Cc1ccc(C(C(=O)NC2CCCCC2)N(C(=O)c2csnn2)C2CC2)o1 (centres undefined) | inactive | 
Cn1cccc1C1(C(F)(F)F)NCCNC1=O (centres undefined) | inactive | 
c1ccc2nc(C3=NCCN3)cnc2c1 | inactive | 
CCc1cc(=O)oc2cc(OCC(=O)N3CCCc4ccccc43)ccc12 | inactive | 
O=C(CSc1n[nH]c(-c2cccnc2)n1)Nc1ccnc2ccccc12 | inactive | 
COc1ccc(NS(=O)(=O)c2ccc(NC(=O)C(C)(C(F)(F)F)C(F)(F)F)cc2)nn1 | inactive | 
CCc1nc(Nc2ccc3nccnc3c2)c2oc3ccccc3c2n1 | inactive | 
O=C1[C@H]2[C@H]3[C@H](O)[C@H](O)C/C(=N/OCc4ccccc4)[C@H]3CC[C@@H]2C(=O)N1Cc1ccccc1 |  | -2.25% [at 11.4 µM]
Cc1ccccc1C(=O)O | inactive | 
